High-throughput results: PubChem BioAssay, National Center for Advancing Translational Sciences (NCATS)
Vaccinia Venus = vaccinia inhibition (Venus reporter) | Vaccinia virus Venus reporter expression, fluorescence | Potency, µM (series often up to 36.5 µM), actives largely listed as inhibitors | 330,000 compounds, 0.46% hits; calls by dose curve; tested in A549 cells; note: nearly all actives have a fitted effect of over 30% in size
HCV inhibitor = inhibitors of hepatitis C virus infection. Huh7.5.1 HCVcc-Cre infection, luciferase reporter, 44 h. Potency, µM (highest dose often 41.8 µM), hits mostly inhibitors. 340,000 compounds, 3.4% hits
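Whole-lifecycle infectious HCVcc-Cre system; cells 1,000/well, compound then virus (~0.5 moi) added 4 h after plating, 44 h culture. Luciferase read 15 sec following 15 min substrate incubation, room temp.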
VACV mCherry inh = inhibitors of vaccinia virus infection (mCherry reporter signal) | Vaccinia virus mCherry reporter infection, fluorescence | Potency, µM (series often up to 36.5 µM), most hits filed as inhibitors | 310,000 compounds, 0.63% hits; calls by dose curve; tested in A549 cells; note: nearly all actives have a fitted effect of over 35% in size
Sm TGR block = S. mansoni TGR enzyme inhibition; Q962Y6; purified TGR, DTNB reduction, TNB absorbance 405 nm; Potency, µM (series often up to 114 µM), most hits filed as inhibitors; 360,000 compounds, 3% hits; AID 485364; note: nearly all actives have a fitted effect of over 60% in size
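Kinetic colorimetric format: TGR-catalysed, NADPH-driven DTNB reduction monitored via TNB absorbance. Enzyme dispensed at 20 nM; compound exposure 15 min at room temperature before reaction start.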
HCMV antiviral = inhibitors of human cytomegalovirus; activity change, negative = inhibition, % at 57.5 µM; 410,000 compounds, 4.5% hits; HFF cells, HCMV-luciferase reporter, 72 h; active compounds read low; in the data active = activity change below about -60%; inconclusive = no clear call, values can overlap the other calls; inactive = above about -39%
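Luciferase read-out from HCMV-luciferase-infected HFFs (MOI 1 PFU/cell) 72 h post infection at 37C; compounds added after 16 h cell attachment; activity normalized between buffer-only basal and Salinomycin (10uM) inhibitor controls.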
FMDV antiviral = foot and mouth disease virus antiviral activity; FMDV antiviral cell-based qHTS; Potency, µM (series often up to 57.9 µM), hits mostly inhibitors; 410,000 compounds, 1.2% hits; calls by dose curve; tested in HEK293T cells; note: read-out not given here; nearly all actives have a fitted effect of over 45% in size
A number is an active result; i = inactive; ? = inconclusive; nt = no result given. This is a sample that favours compounds with a hit; in the whole collection about 9.3% have one here. Unless noted, calls come from the whole dose curve; as a rule, active = well fitted curve in the direction sought with a large enough effect; inconclusive = small, poorly fitted or top-dose-only effect, or another doubt; inactive = no such curve, though single readings can be large; an effect the other way counts as inactive or inconclusive.

SMILES	Vaccinia Venus	HCV inhibitor	VACV mCherry inh	Sm TGR block	HCMV antiviral	FMDV antiviral
Cc1ccc(SCc2cc(=O)[nH]c(Nc3nc(C)c4cccc(C)c4n3)n2)cc1	i	nt	i	i	i	i
CCNc1sc(C(=O)c2cccs2)c(N)c1C#N	?	12.6µM	nt	i	i	i
CCCN1C(=O)C(O)(C2COC(C)(C)CC2=O)c2ccccc21 (configuration not stated)	i	i	i	i	i	i
CCCC(=O)Nc1ccc(Cl)c(NC(=O)c2ccc([N+](=O)[O-])cc2Cl)c1	i	?	?	i	i	i
COCc1cc(=O)[nH]c(Nc2nc3ccccc3o2)n1	i	i	i	i	i	i
COc1cccc(NC(=S)NC(=O)c2cncc(Br)c2)c1	nt	i	nt	nt	i	i
Cc1ccccc1N1CCN(C(=O)C2CCC(=O)N(C3CCCC3)C2)CC1 (configuration not stated)	nt	i	nt	i	i	i
COC(=O)C1=C(N)Oc2cc(N(C)C)ccc2C1c1ccccc1OC (configuration not stated)	?	6.3µM	?	i	i	i
O=[N+]([O-])c1ccc(Cl)c2c1C1C=CCC1C(c1ccccn1)N2 (configuration not stated)	i	i	i	20µM	i	?
O=C(O)c1ccc2c(c1)C(=O)N(c1ccc(C(=O)OCC(=O)c3ccccc3)cc1)C2=O	i	i	i	nt	i	i
Cc1ccc(Cl)cc1-c1cc(C(=O)NCc2cc(C(F)(F)F)cc(C(F)(F)F)c2)[nH]n1	?	nt	i	nt	i	40µM
O=S(=O)(Nc1cc(S(=O)(=O)N2CCOCC2)ccc1NCC1CCCO1)c1ccc(F)cc1 (configuration not stated)	?	i	2.2µM	i	i	i
OC1=C(O)c2nc3cc(F)ccc3nc21	nt	i	nt	12.6µM	i	i
COC(=O)[C@]12CCCCC=C1N(Cc1ccc3c(c1)OCO3)C(=O)[C@H](CC(=O)NCc1cccc3ccccc13)C2	?	nt	?	nt	-61	i
CCc1oc(C(=O)O)cc1CN(CC)CC	nt	i	nt	i	i	i
Cn1c(=O)c2c(nc(NCc3ccc4c(c3)OCO4)n2Cc2ccccc2)n(C)c1=O	i	?	nt	i	i	?
CC(C)c1ccc2oc(-c3ccc(NC(=O)c4cccc(Br)c4)cc3)nc2c1	i	nt	i	i	i	i
COc1ccc(C(=O)/C=C/C(=O)N(Cc2ccc3c(c2)OCO3)C(C(=O)NC2CCCCC2)c2ccncc2)c(O)c1 (configuration not stated)	?	?	?	i	?	i
CC(C)C[C@H]1COc2cccc(F)c2S(=O)(=O)N1	nt	nt	nt	nt	i	nt
CC1(C(=O)NS(=O)(=O)c2ccc(Cl)cc2)CCN1C(=O)COc1ccc(Cl)cc1 (configuration not stated)	i	nt	i	nt	i	i
O=C(/C=C/c1ccco1)Nc1ccccc1N1CCOCC1	i	i	i	20µM	i	i
C=CCNc1oc(-c2ccco2)nc1S(=O)(=O)c1ccccc1	i	i	i	12.6µM	i	i
C/C=C/COC(=O)c1[nH]c2c(c1C)C(=O)CC(c1ccco1)C2 (configuration not stated)	?	?	?	50.1µM	-65.3	i
COC(=O)c1ccc(NC(=O)c2cc(-c3ccccn3)nc3ccccc23)cc1	i	i	i	i	i	i
O=C(C1=NNCC1c1ccccc1)C1OC1c1ccccc1 (configuration not stated)	i	i	i	22.4µM	i	i
SMILES	Vaccinia Venus	HCV inhibitor	VACV mCherry inh	Sm TGR block	HCMV antiviral	FMDV antiviral
CNC(=O)N(O)C1N(/N=C/c2ccc(C)cc2)C(=S)SC1(C)C (configuration not stated)	nt	i	nt	i	i	i
CCN=C1S/C(=C\c2ccc(Sc3ccc(Cl)cc3)o2)C(=O)N1CC	i	i	i	45µM	i	i
CC(C)c1ccc(/C=N/NC(=O)c2nnn(-c3nonc3N)c2CN2CCOCC2)cc1	nt	i	nt	i	i	i
O=C(NC(=S)Nc1ccccc1CO)C1CCCCC1	i	i	i	nt	i	i
C=CCc1cccc(/C=N/NC(=O)CNc2ccccc2OC)c1O	nt	?	nt	i	-98	i
N=c1n(Cc2ccccc2)c2ccccc2n1Cc1ccccc1	?	?	i	i	?	i
Cc1ccc(-c2nc(CS(=O)CC(=O)NC3CCCCC3)c(C)o2)cc1 (configuration not stated)	nt	i	nt	13µM	i	i
c1ccc(CSc2nnc(-c3ccccn3)n2-c2ccccc2)cc1	i	i	i	i	i	i
Cc1ccc(CCNC(=O)c2ccc3c(c2)N(Cc2ccc(F)cc2)CCS3)cc1	i	nt	i	i	i	i
CCOC(=O)N1CCC(N2CCCC(CO)(Cc3cccc(OC)c3)C2)CC1 (configuration not stated)	nt	i	nt	i	i	i
O=C(CCN1C(=O)c2ccccc2Sc2ncccc21)Nc1ccc(F)cc1	i	nt	i	15.8µM	i	i
CCCN(CCC)CCCNC(=O)C1CCN(S(=O)(=O)CC)CC1	i	nt	i	i	i	i
O=C(O)C1CCCN(S(=O)(=O)c2ccc(Br)s2)C1 (configuration not stated)	i	i	i	i	-62	i
